The record followed here is the supplement of paper PMC8975748.

Structures can show the parent of a compound that is named as a salt.

The test system of this assay is Saccharomyces cerevisiae BY4741 SeMeCo community. Briefly: z-score of subpopulation abundance vs DMSO median, subpopulation auxotrophic for HM; higher = larger share of this subpopulation than in DMSO controls. To be noted: 10 µM; 24 h; SM minimal medium; subpopulation (auxotrophy): HM. The method, then: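 Fluorescent four-plasmid SeMeCo (self-establishing metabolically cooperating S. cerevisiae BY4741 community; plasmids pH-mRuby2, pL-mWasabi, pU-eCFP, pM-TagRFP657) was grown 24 h in minimal SM medium with each Selleck FDA-approved drug at 10 µM in 384-well plates. Cells were fixed and imaged by high-content confocal microscopy. For each auxotrophic subpopulation (and the prototroph), a z-score gives the deviation from the DMSO vehicle-control population median.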
Turning to `C=CC[C@]1(O)CC[C@H]2[C@@H]3CCC4=CC(=O)CCC4=C3C=C[C@@]21C` [Altrenogest], the “z-score of subpopulation abundance” value is -0.25.
The value for `Cn1cc(C2=C(c3cn(C4CCN(Cc5ccccn5)CC4)c4ccccc34)C(=O)NC2=O)c2ccccc21` was -1.56; that for `COC(=O)C1=CCCN(C)C1` [Arecoline HBr] was 0.08; that for `CN(C)[C@@H]1C(=O)C(C(N)=O)=C(O)[C@@]2(O)C(=O)C3=C(O)c4c(O)cccc4[C@@](C)(O)[C@H]3[C@H](O)[C@@H]12` [Oxytetracycline Dihydrate] was -0.75.
The figure for `CN(C)[C@@H]1C(=O)C(C(N)=O)=C(O)[C@@]2(O)C(=O)C3=C(O)c4c(O)ccc(Cl)c4[C@@](C)(O)[C@H]3C[C@@H]12` [Chlortetracycline HCl] is -0.67; for `CN(C)[C@@H]1C(=O)C(C(N)=O)=C(O)[C@@]2(O)C(=O)C3=C(O)c4c(O)cccc4[C@@](C)(O)[C@H]3[C@H](O)[C@@H]12` [Oxytetracycline (Terramycin)] it is 0.64; for `NC(=O)CN1CCCC1=O` [Piracetam] it is 1.21.
The value for `CN[C@@H]1[C@@H](O)[C@@H](O[C@@H]2[C@@H](O)[C@H](O[C@H]3O[C@H]([C@@H](C)O)[C@@H](O)[C@H](O)[C@H]3N)[C@@H](N)C[C@H]2N)OC[C@]1(C)O` [Geneticin (G418 Sulfate)] was -0.26; that for `CC(C)N(CCC(C(N)=O)(c1ccccc1)c1ccccn1)C(C)C` (stereo not given) [Disopyramide] was 0.08; that for `CC[C@H]1CN2CC[C@]3(C(=O)Nc4ccccc43)[C@@H]2C[C@@H]1/C(=C\OC)C(=O)OC` [Rhynchophylline] was -0.29.
Take `COc1ccc(C(CN(C)C)C2(O)CCCCC2)cc1` (stereo not given) [Venlafaxine HCl]: the “z-score of subpopulation abundance” value is -0.61.
For `CC(=O)OCC1=C(C(=O)O)N2C(=O)C(N)C2SC1` (stereo not given) [7-Aminocephalosporanic acid], the “z-score of subpopulation abundance” value was -0.48.
The value for `CN1[C@@H]2C[C@@H](OC(=O)[C@H](CO)c3ccccc3)C[C@H]1[C@@H]1O[C@@H]12` [Scopolamine HBr trihydrate] was -1.19.
`CCN1CC2(OC(=O)c3ccccc3NC(C)=O)CCC(OC)C34C1C(CC23)C1(O)CC(OC)C2CC4C1(O)C2OC` (stereo not given) [Lappaconitine]: the “z-score of subpopulation abundance” value was -0.28.
The value for `CC(NC(C)(C)C)C(=O)c1cccc(Cl)c1` (stereo not given) [Amfebutamone (Bupropion) HCl] was -0.38.
The figure for `CC(C)=CCOc1c2occc2cc2ccc(=O)oc12` [Imperatorin] is 1.29.
On to `Oc1cc(Cl)ccc1Oc1ccc(Cl)cc1Cl` [Triclosan], for which the “z-score of subpopulation abundance” value was -1.82.
The figure for `O=[N+]([O-])C(Br)(CO)CO` [Bronopol] is -0.03; for `C[C@@H]1CC[C@H]2[C@@H](C)C(=O)O[C@@H]3O[C@@]4(C)CC[C@@H]1[C@]32OO4` [Artemisinin] it is -2.41.
Consider `O=C(O[C@H]1C[C@H]2CC[C@@H](C1)[N+]21CCCC1)C(O)(c1ccccc1)c1ccccc1` [Trospium chloride], for which the “z-score of subpopulation abundance” value came out at 0.4.
In the case of `CCN(CC)CCOC(=O)C(O)(c1ccccc1)c1ccccc1` [Benactyzine hydrochloride], the “z-score of subpopulation abundance” value was -0.6.
The value for `COc1ccc(C(CN(C)C)C2(O)CCCCC2)cc1` (stereo not given) [Venlafaxine] was -0.77; that for `C=CCN1C[C@H](C(=O)N(CCCN(C)C)C(=O)NCC)C[C@@H]2c3cccc4[nH]cc(c34)C[C@H]21` [Cabergoline] was -0.83.
The value for `CC(C)(O)C(Cl)(Cl)Cl` [Chlorobutanol] was -0.53.
The value for `CCN(C)C(=O)Oc1cccc([C@H](C)N(C)C)c1` [Rivastigmine Tartrate] was -1.12; that for `CC[N+](C)(CC)CCOC(=O)C(O)(c1ccccc1)c1ccccc1` [Methylbenactyzine Bromide] was 0.02.
For the compound `CCCCCCCCCCCCCCCC[n+]1ccccc1` [Cetylpyridinium Chloride], the “z-score of subpopulation abundance” value worked out at 12.4.
The figure for `CN(C)C(=O)Oc1cccc([N+](C)(C)C)c1` [Neostigmine Bromide] is -0.54; for `CN[C@@H]1[C@@H](O)[C@@H](O[C@@H]2[C@@H](O)[C@H](O[C@H]3O[C@H](CN)CC[C@H]3N)[C@@H](N)C[C@H]2N)OC[C@]1(C)O.CN[C@@H]1[C@@H](O)[C@@H](O[C@@H]2[C@@H](O)[C@H](O[C@H]3O[C@H]([C@@H](C)N)CC[C@H]3N)[C@@H](N)C[C@H]2N)OC[C@]1(C)O.CN[C@@H]1[C@@H](O)[C@@H](O[C@@H]2[C@@H](O)[C@H](O[C@H]3O[C@H]([C@@H](C)NC)CC[C@H]3N)[C@@H](N)C[C@H]2N)OC[C@]1(C)O` [Gentamicin Sulfate] it is -0.24; for `CCC1=C[C@H]2CN3CCc4c([nH]c5ccccc45)[C@](C(=O)OC)(C2)[C@H]13` [Catharanthine] it is -0.61.
The figure for `CC[C@@]1(O)C(=O)OCc2c1cc1n(c2=O)Cc2cc3ccccc3nc2-1` [Camptothecin] is 0.23.
The figure for `NCC(O)c1ccc(O)cc1` (racemic) [(+,-)-Octopamine HCl] is -0.78; for `N[C@@H]1C[C@H]1c1ccccc1` [Tranylcypromine (2-PCPA) HCl] it is -0.71.
Regarding `C[C@@H]1O[C@@H](O[C@H]2C[C@@H](O)[C@]3(CO)[C@H]4[C@H](O)C[C@]5(C)[C@@H](C6=CC(=O)OC6)CC[C@]5(O)[C@@H]4CC[C@]3(O)C2)[C@H](O)[C@H](O)[C@H]1O` [Ouabain], the “z-score of subpopulation abundance” value is -0.63.
The figure for `CC[C@@H](C(N)=O)N1CCCC1=O` [Levetiracetam] is -0.1.
For `CN1c2ccccc2C(NCCCCCCC(=O)O)c2ccc(Cl)cc2S1(=O)=O` (stereo not given) [Tianeptine sodium], the “z-score of subpopulation abundance” value is -0.51.
The figure for `C#C[C@]1(O)C=C[C@H]2[C@@H]3CCC4=CC(=O)CC[C@@H]4[C@H]3CC[C@@]21CC` [Gestodene] is 0.34; for `C[N+]1(C)[C@@H]2C[C@@H](OC(=O)[C@H](CO)c3ccccc3)C[C@H]1[C@@H]1O[C@@H]12` [Methscopolamine] it is 0.16; for `Cc1cc(C(C#N)c2ccc(Cl)cc2)c(Cl)cc1NC(=O)c1cc(I)cc(I)c1O` (stereo not given) [Closantel] it is -0.13.
The figure for `COc1ccc2[nH]cc(CCN)c2c1` [5-Methoxytryptamine] is -0.25.
